High-throughput results (PubChem)
A selection: hits, their analogues and other compounds. The true share with any hit is near 3.2%.
esBAF inh: SWI/SNF esBAF complex inhibition. mouse ES cells, Bmi1-luciferase knock-in reporter, 24 h; 100% = twice the neutral-well signal. reporter increase, % at 12.5 µM. 350,000 compounds, 2% hits; in the data active = activation above about 40%;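 note: 0% = median of the plate's neutral control wells and 100% = double that signal; a rise in the Bmi1 reporter signal indicates esBAF inhibition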
CDK5 inh: blocks human CDK5/p35 kinase activity | inhibition, % at 10 µM | AID 488839 | Recombinant CDK5/p35, ADP-Glo luminescence, 60 min | 330,000 compounds, 0.01% hits | Q00535+Q15078;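 active = highest replicate inhibition of at least 50% and at least 75% of replicates reaching 50%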;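 note: plate controls were DMSO neutral control for no effect and GW8510 at 10 µM for full effect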
Rtt109 HAT inh: inhibitors of Candida albicans Rtt109/Vps75 histone acetyltransferase. Q5AAJ8. purified Rtt109/Vps75, ThioGlo CoA-SH fluorescence, 4 h. inhibition, % at 34.9 µM. 330,000 compounds, 0.16% hits;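 active = inhibition of at least 50% in every replicate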
Target sequence (Q5AAJ8 whole entry, looked up): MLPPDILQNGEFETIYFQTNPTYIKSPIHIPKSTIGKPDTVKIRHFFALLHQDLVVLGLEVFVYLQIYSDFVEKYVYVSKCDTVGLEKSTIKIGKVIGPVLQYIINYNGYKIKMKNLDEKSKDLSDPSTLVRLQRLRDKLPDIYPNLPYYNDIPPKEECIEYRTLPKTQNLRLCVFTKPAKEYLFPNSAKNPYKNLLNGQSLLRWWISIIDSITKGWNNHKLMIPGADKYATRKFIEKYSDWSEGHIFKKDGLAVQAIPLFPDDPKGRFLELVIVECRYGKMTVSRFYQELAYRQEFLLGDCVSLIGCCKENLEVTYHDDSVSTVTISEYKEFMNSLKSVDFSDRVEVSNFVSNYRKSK
DYRK1A inh: blocks rat Dyrk1A kinase activity | AID 504441 | ADP-Glo luminescence, NFATc1 peptide | 310,000 compounds, 0.43% hits | Q63470 | inhibition, % at 12.5 µM; in the data active = inhibition above about 50%;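 note: plate controls were vehicle with enzyme for no effect and no enzyme for full effect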
dFosB act-1: enhances mouse delta FosB homodimer DNA binding; activation, % at 25 µM; 340,000 compounds, 0.99% hits; purified delta FosB, TAMRA-CDK5 oligo fluorescence polarization; percent of positive-control signal above neutral wells; AID 493131; P13346;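 active = mean activation above about 17%, with every replicate also reaching it, limit read from the data, passing the limit was not always enough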
SMARCA2 activ: activators of SMARCA2 function; MG213 cells, MMTV-luciferase reporter, dexamethasone, overnight; activation, % at 9.1 µM; 370,000 compounds, 1% hits; AID 652017; in the data active = activation above about 7.8%;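 note: 0% = vehicle wells and 100% = reference activator wells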
dFosB act-2: activators of mouse delta FosB homodimer DNA binding | 2,400 tested, under 10 active | activation, % at 24.9 µM | purified delta FosB, TAMRA-CDK5 oligo fluorescence polarization; normalised: neutral wells 0, positive control 100 | shares compounds with dFosB act-1;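 active = highest replicate activation at or above 34% and every replicate reaching that threshold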;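 note: higher polarization means more probe DNA bound by delta FosB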
An asterisk follows results filed as active.

`Cc1cc(OCC(=O)N2CCN(c3cccc(Cl)c3)CC2)c2c(C)c(C)c(=O)oc2c1` gave esBAF inh 0, CDK5 inh 0, Rtt109 HAT inh -13, DYRK1A inh 2, dFosB act-1 39*, SMARCA2 activ 0 and dFosB act-2 0.
Screening OCCc1ccc(NCCc2cccs2)cc1 returned esBAF inh 54* and SMARCA2 activ 7.
Screening COCC(=O)Nc1ccc(S(=O)(=O)Nc2onc(C)c2C)cc1 returned esBAF inh -8 and SMARCA2 activ -1.
COc1cc(-c2cc3nc(C)c(C)c(=O)n3[nH]2)cc(OC)c1OC was read as esBAF inh -14, CDK5 inh -2, DYRK1A inh -4, dFosB act-1 22*, SMARCA2 activ -2 and dFosB act-2 5.
For COc1cc(/C=N/Nc2nc(Nc3ccccc3)nc(N3CCOCC3)n2)ccc1OC(=O)c1ccco1 the results were CDK5 inh 0, Rtt109 HAT inh -1, DYRK1A inh -2, dFosB act-1 54*, SMARCA2 activ -5 and dFosB act-2 3.
For COc1ccc(S(=O)(=O)Nc2ccc3c(c2)C(=O)N([C@H](C)CO)C[C@H](C)[C@@H](CN(C)C(=O)NC(C)C)OCCCC[C@@H](C)O3)cc1 the results were esBAF inh -1.
COc1ccc(SC[C@H](CC(C)C)N2CCN(C)CCC2=O)cc1 was read as esBAF inh 26, CDK5 inh -1, Rtt109 HAT inh -3, DYRK1A inh 7, dFosB act-1 -12 and SMARCA2 activ 5.
For COCC#Cc1ccc2c(c1)O[C@H](CN(C)S(C)(=O)=O)[C@@H](C)CN([C@H](C)CO)S2(=O)=O the results were esBAF inh 1.
For CCN(CC)S(=O)(=O)c1ccc(Cl)c(NC(=O)c2cc(Cl)cc(Cl)c2)c1 the results were CDK5 inh -1, Rtt109 HAT inh 0, DYRK1A inh 2, dFosB act-1 54*, SMARCA2 activ 0 and dFosB act-2 0.
Screening COc1ccc(C(=O)NNC(=O)C(NC(=O)c2ccccc2NC(=O)c2ccco2)C(C)C)cc1 (centres undefined) returned CDK5 inh 0, Rtt109 HAT inh -2, DYRK1A inh 5, dFosB act-1 32*, SMARCA2 activ -1 and dFosB act-2 -1.
Screening COc1ccc2c(c1)[nH]c1c(=O)n(/N=C/c3ccc(OC)c(CN4CCCC4)c3)cnc12 returned CDK5 inh 0, Rtt109 HAT inh 15, DYRK1A inh 15, dFosB act-1 66*, SMARCA2 activ 6 and dFosB act-2 inconclusive.
Screening N#Cc1ccc(NC(=O)c2cc(-c3cccs3)on2)cc1 returned esBAF inh -5, CDK5 inh 1, Rtt109 HAT inh 6, DYRK1A inh 0, dFosB act-1 22*, SMARCA2 activ 0 and dFosB act-2 6.
For O=C(C[C@H]1C/C=C\C[C@@H](Cc2ccc(F)cc2)C(=O)O[C@@H](c2ccccc2)CNC1=O)N[C@@H](CO)Cc1ccccc1 the results were esBAF inh -3, CDK5 inh 1, Rtt109 HAT inh -1, DYRK1A inh 0, dFosB act-1 49*, SMARCA2 activ -1 and dFosB act-2 3.
N#Cc1ccccc1Cn1c(=O)n(CCCC(=O)NCc2ccc3c(c2)OCO3)c(=O)c2ccccc21 was read as CDK5 inh 0, Rtt109 HAT inh 2, DYRK1A inh -4, dFosB act-1 1 and SMARCA2 activ -3.
O=C(Cn1cnc2c(oc3ccccc32)c1=O)NCCc1ccccc1 was read as esBAF inh -8, CDK5 inh 0, Rtt109 HAT inh -4, DYRK1A inh -1, dFosB act-1 61*, SMARCA2 activ 2 and dFosB act-2 -3.
CN(C)C(=O)C[C@H]1CC[C@H](NS(=O)(=O)c2ccccc2)[C@@H](CO)O1 was read as esBAF inh -7.
CNC(=O)C[C@@H]1CC[C@@H]2[C@H](COC[C@@H](O)CN2Cc2ccc(Cl)c(Cl)c2)O1 was read as esBAF inh -4.
For Cc1ccc(Cn2c(=O)n(CCC(=O)NCc3ccc4c(c3)OCO4)c(=O)c3ccccc32)cc1 the results were esBAF inh -4, CDK5 inh 0, Rtt109 HAT inh 7, DYRK1A inh 10, dFosB act-1 28*, SMARCA2 activ -2 and dFosB act-2 3.
Screening C/C=C/c1ccc2c(c1)O[C@@H](CN(C)C(=O)NC1CCCCC1)[C@@H](C)CN([C@H](C)CO)S2(=O)=O returned esBAF inh 1.
Screening COc1ccccc1NC(=O)c1cc(S(=O)(=O)N2CCc3ccccc32)ccc1F returned esBAF inh -2, CDK5 inh -2, Rtt109 HAT inh 9, DYRK1A inh -14, dFosB act-1 30*, SMARCA2 activ -3 and dFosB act-2 5.
C[C@@H]1CCCCO[C@@H](CN(C)S(=O)(=O)c2ccc(F)cc2)[C@H](C)CN([C@H](C)CO)C(=O)c2cc(NS(=O)(=O)c3cn(C)cn3)ccc2O1 was read as esBAF inh -3.
Cc1cc2nc(-c3ccc(SCC(=O)Nc4nccs4)nc3)[nH]c2cc1C was read as CDK5 inh 1, Rtt109 HAT inh 7, DYRK1A inh -11, dFosB act-1 58*, SMARCA2 activ 2 and dFosB act-2 -2.
COc1ccccc1-n1nc(C(=O)Nc2ccc3c(c2)OCO3)c2ccccc2c1=O was read as esBAF inh 3, CDK5 inh 0, Rtt109 HAT inh -2, DYRK1A inh -7, dFosB act-1 24*, SMARCA2 activ -1 and dFosB act-2 1.
Cc1cc(=O)n2[nH]c(-c3ccc(F)cc3)cc2n1 was read as CDK5 inh -1, Rtt109 HAT inh 1, DYRK1A inh 4, dFosB act-1 -27 and SMARCA2 activ 6.
Screening C[C@@H]1CN([C@H](C)CO)C(=O)c2cc(-c3ccc(F)cc3)cnc2O[C@H]1CN(C)C(=O)c1ccccc1F returned esBAF inh -8.
